Test results taken from PubChem BioAssay (EPA / NIEHS).
Inconclusive results are not listed. Calls of active or inactive are those of the source. The calls were made as follows, unless noted: active = hit-call score of the fitted dose curve at least 0.9, where 1 is the maximum; inactive = score below 0.9.

Tests used:
[1] = CEETOX_H295R_ANDR_noMTC: CeeTox H295R High-throughput Steroidogenesis Assay for Androstenedione (ANDR), maximum tolerated concentration (MTC) filtered results only (AID 2283915); conditions: actives raise or lower the signal
How it was run: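 H295R cells, passage 10 or below, prestimulated 48 h with 10 uM forskolin, then exposed 48 h to chemical in 0.1% DMSO. Medium androstenedione extracted with MTBE, quantified by HPLC-MS/MS; concentrations not MTC-filtered; bidirectional fit versus DMSO.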

[2] = CEETOX_H295R_CORTISOL_noMTC: CeeTox H295R High-throughput Steroidogenesis Assay for Cortisol, maximum tolerated concentration (MTC) filtered results only (AID 2283916); conditions: actives raise or lower the signal
How it was run: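 H295R human adrenal cells prestimulated 48 h with 10 uM forskolin, then exposed 48 h to chemical in 0.1% DMSO; cortisol in medium quantified by HPLC-MS/MS; bidirectional fit vs DMSO baseline, concentrations not MTT-filtered for MTC.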

[3] = CEETOX_H295R_CORTIC_noMTC: CeeTox H295R High-throughput Steroidogenesis Assay for Corticosterone (CORTIC), maximum tolerated concentration (MTC) filtered results only (AID 2283917); conditions: actives raise or lower the signal
How it was run: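 H295R adrenal cells pre-stimulated 48 h with 10 uM forskolin, then exposed 48 h to chemical in 0.1% DMSO; corticosterone in medium quantified by HPLC-MS/MS, fitted bidirectionally versus DMSO without MTT-based concentration filtering.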

[4] = CEETOX_H295R_DOC_noMTC: CeeTox H295R High-throughput Steroidogenesis Assay for DOC, maximum tolerated concentration (MTC) filtered results only (AID 2283918); conditions: actives raise or lower the signal
How it was run: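 H295R cells prestimulated 48 h with 10 uM forskolin, then exposed 48 h to chemical in 0.1% DMSO. 11-Deoxycorticosterone in medium measured by MTBE extraction and HPLC-MS/MS; bidirectional fit vs DMSO, no MTC filter.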

[5] = CEETOX_H295R_ESTRADIOL_noMTC: CeeTox H295R High-throughput Steroidogenesis Assay for Estradiol, maximum tolerated concentration (MTC) filtered results only (AID 2283919); conditions: actives raise or lower the signal
How it was run: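 H295R human adrenal cells pre-stimulated 48 h with 10 uM forskolin, then exposed 48 h to chemical (0.1% DMSO final). Estradiol in medium measured by HPLC-MS/MS after MTBE extraction and dansyl derivatization; bidirectional fit versus DMSO, concentrations not MTT-filtered.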

[6] = CEETOX_H295R_PROG_noMTC: CeeTox H295R High-throughput Steroidogenesis Assay for Progesterone (PROG), maximum tolerated concentration (MTC) filtered results only (AID 2283920); conditions: actives raise or lower the signal
How it was run: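 H295R cells, prestimulated 48 h with 10 uM forskolin, exposed 48 h to chemical in 0.1% DMSO. Medium progesterone quantified by MTBE extraction and HPLC-MS/MS; bidirectional fit versus DMSO, concentrations not MTT-filtered.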

[7] = CEETOX_H295R_ESTRONE_noMTC: CeeTox H295R High-throughput Steroidogenesis Assay for Estrone, maximum tolerated concentration (MTC) filtered results only (AID 2283921); conditions: actives raise or lower the signal
How it was run: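 H295R cells prestimulated 48 h with 10 uM forskolin, then exposed 48 h to chemical in 0.1% DMSO; medium estrone measured by HPLC-MS/MS after MTBE extraction and dansyl derivatization, fitted bidirectionally versus DMSO without MTT-based MTC filtering.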

[8] = CEETOX_H295R_TESTO_noMTC: CeeTox H295R High-throughput Steroidogenesis Assay for Testosterone (TESTO), maximum tolerated concentration (MTC) filtered results only (AID 2283924); conditions: actives raise or lower the signal
How it was run: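 H295R cells prestimulated 48 h with 10 uM forskolin, then exposed 48 h to chemicals in 0.1% DMSO final. Testosterone in medium quantified by MTBE extraction and HPLC-MS/MS; bidirectional fit versus DMSO, concentrations […] filtered by MTT-based maximum tolerated concentration.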

[9] = molecular target: PGR (gene 5241) (UniProt P06401); assay: TOX21_PR_BLA_Followup_Agonist_ratio: Tox21 HEK293 Progesterone Receptor (PR) Agonism Beta-lactamase Follow-Up Assay, Ratio (AID 2283933; active = hit-call score of the fitted dose curve at least 0.9, where 1 is the maximum)
Chain of PGR (gene 5241) (P06401 whole entry, looked up, the tested form may be a part): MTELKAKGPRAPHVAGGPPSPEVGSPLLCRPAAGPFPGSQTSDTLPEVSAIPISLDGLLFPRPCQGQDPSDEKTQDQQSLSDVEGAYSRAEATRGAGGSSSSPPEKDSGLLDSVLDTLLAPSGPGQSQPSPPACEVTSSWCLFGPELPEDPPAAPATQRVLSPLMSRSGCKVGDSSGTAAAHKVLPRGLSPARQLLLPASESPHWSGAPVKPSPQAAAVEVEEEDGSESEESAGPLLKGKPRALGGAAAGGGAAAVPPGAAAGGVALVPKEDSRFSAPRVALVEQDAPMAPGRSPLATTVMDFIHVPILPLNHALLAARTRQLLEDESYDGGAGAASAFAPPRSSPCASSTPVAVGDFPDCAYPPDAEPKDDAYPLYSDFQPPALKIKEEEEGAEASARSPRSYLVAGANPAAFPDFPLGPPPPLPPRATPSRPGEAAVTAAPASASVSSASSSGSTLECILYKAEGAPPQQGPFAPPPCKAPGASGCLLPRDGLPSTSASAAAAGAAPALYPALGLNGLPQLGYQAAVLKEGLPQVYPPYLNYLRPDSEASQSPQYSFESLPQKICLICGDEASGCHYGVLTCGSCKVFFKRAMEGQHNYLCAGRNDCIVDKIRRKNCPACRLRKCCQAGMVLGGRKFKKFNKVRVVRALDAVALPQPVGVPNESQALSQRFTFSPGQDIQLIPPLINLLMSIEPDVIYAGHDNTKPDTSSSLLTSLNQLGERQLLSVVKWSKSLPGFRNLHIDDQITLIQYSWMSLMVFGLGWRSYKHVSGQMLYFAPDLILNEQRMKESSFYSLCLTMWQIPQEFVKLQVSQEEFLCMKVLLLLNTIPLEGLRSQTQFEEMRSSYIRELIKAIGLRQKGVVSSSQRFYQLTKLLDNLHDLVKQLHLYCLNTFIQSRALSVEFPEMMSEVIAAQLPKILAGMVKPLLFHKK
How it was run: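 PR-UAS-bla HEK293T cells (GAL4-UAS beta-lactamase reporter) in medium with 2% charcoal-stripped FBS received compounds after 6 hr at 37C, then incubated 16 hr. LiveBLAzer FRET substrate added, 2 hr room temperature; cleaved/uncleaved (ch2/ch1) ratio fitted upward versus DMSO.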

[10] = molecular target: PGR (gene 5241) (UniProt P06401); assay: TOX21_PR_BLA_Followup_Antagonist_ratio: Tox21 HEK293 Progesterone Receptor (PR) Antagonism Beta-lactamase Follow-Up Assay, Ratio (AID 2283934; active = hit-call score of the fitted dose curve at least 0.9, where 1 is the maximum)
How it was run: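 PR-UAS-bla HEK293T cells in medium with 2% charcoal-stripped FBS were treated with compounds plus 1 nM (final) promegestone (R5020) for 16 hr at 37C. LiveBLAzer B/G FRET substrate was then added for 2 h at room temperature; signal is cleaved/uncleaved substrate ratio versus DMSO.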

Measured: AC50

CC(C)(C)c1cc(CCC(=O)NCCCCCCNC(=O)CCc2cc(C(C)(C)C)c(O)c(C(C)(C)C)c2)cc(C(C)(C)C)c1O
active: [6] 0.452 µM
inactive: [1] | [2] | [3] | [4] | [5] | [7] | [8]

O=C(c1ccccc1)c1ccc(O)cc1O
active: [10] 63.5 µM
inactive: [9]

Nc1c(Br)cc([N+](=O)[O-])cc1Br
inactive: [2] | [3] | [4] | [5] | [6] | [7]
